The results in this text go back to PubChem BioAssay.

Results filed as inconclusive are left out. Active and inactive are the calls of the source. Unless noted, how the calls were made is not given here.

A short description of test [1]: rapamycin-like changes in RPL19A-GFP expression – cell-based, S. cerevisiae, multiplex flow cytometry, primary screen (AID 1862; in the data active means percent of DMSO control GFP below about 86%;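 further: lower values mimic rapamycin by blocking the RPL19A rise seen in DMSO cells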). Conditions: S. cerevisiae RPL19A-GFP strain, flow cytometry fluorescence, 3 h; at 10 µM; stronger effect = lower value.
Test [2] is described as follows: TOR pathway GLN3 branch reporter MEP2-GFP changes – S. cerevisiae, multiplex flow cytometry, primary screen (AID 1867;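 active means GFP response, as percent of the DMSO control, above the screen-wide mean plus 3 SD, about 139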;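 further: median GFP channel fluorescence of barcode-gated MEP2-GFP cells measured by flow cytometry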). As to conditions: S. cerevisiae MEP2-GFP strain, 3 h, at 10 µM, stronger effect = higher value.
Test [3] in a line: TOR pathway RTG branch CIT2 reporter changes – S. cerevisiae, GFP fusion, multiplex flow cytometry, primary screen (AID 1870;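 active means percent response above a set limit, the screen-wide mean plus 3 SD, cut at about 130% in these data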;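 further: barcoded CIT2-GFP strain pooled with four other GFP strains with rapamycin as positive control; median GFP fluorescence per well over plate mean of DMSO wells so 100% = DMSO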). As to conditions: S. cerevisiae CIT2-GFP expression, 3 h, at 10 µM, stronger effect = higher value.
Test [4] is described as follows: TOR pathway LAP4-GFP level changes – S. cerevisiae, multiplex flow cytometry, primary screen (AID 1873;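 active means GFP signal, as percent of the solvent control, above the screen mean plus 3 SD, about 149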). Conditions: S. cerevisiae LAP4-GFP expression, 3 h, at 10 µM, stronger effect = higher value.
Test [5] in a line: yeast AGP1-GFP level changes, GLN3 branch – cell-based, multiplex flow cytometry, S. cerevisiae, primary screen (AID 1887;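 active means GFP signal above the screen-wide mean plus 3 SD, that is over about 124.5% of the solvent control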;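 further: AGP1-GFP fusion strain of S. cerevisiae within a five-strain barcoded multiplex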). As to conditions: 3 h, at 10 µM, stronger effect = higher value.
The nature of test [6]: reduced mouse 2C T cell binding to pMHC/ICAM-1 vesicles – MLPCN validation set, flow cytometry, LFA-1/ICAM-1 modulator project, pilot screen (AID 2523;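 active means response below a set limit, under 55% cells CD8-positive and vesicle-bound, and CD8 cells' 90th-percentile brightness under 279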;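 on vesicle binding response: mean PE anti-B7-1 fluorescence of CD8+ cells relative to row control; 100% = QL9-loaded vesicles with DMSO vehicle in the same plate row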). As to conditions: 2C mouse CD8+ T cells, at 7 µM, stronger effect = lower value; double positive events: measured here: CD8+/vesicle+ event percentage.
Test [7] deals with Integrin beta-1 (Homo sapiens) + Integrin alpha-4 (Homo sapiens) (UniProt P13612+P05556). Description: alpha4beta1 integrin LIBS antibody binding reduction – U937 cells, HUTS-21 mAb, flow cytometry, validation set, VLA-4 allosteric modulator project, pilot screen (AID 2674;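 active means inhibition above 50%, about 3 SD of the validation set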;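 further: antibody binding induced by the VLA-4 ligand LDV present at three times its Kd; 0% = LDV ligand with antibody and no compound and 100% = antibody without LDV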). Conditions: HUTS-21 LIBS mAb binding, at 6.7 µM, stronger effect = higher value.
For test [8], the target named is Beta-adrenergic receptor kinase 1 (Homo sapiens) (UniProt P25098). Description: GRK2 binders displacing RNA aptamer, biochemical, validation, human GRK2, bead flow cytometry (AID 488806;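 active means aptamer binding inhibition above 30%, about 3 SD of noise from non-fluorescent compounds; inactive means inhibition at or below 30%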). As to conditions: bead-bound GRK2, FAM-aptamer displacement, at 10 µM, stronger effect = higher value.
Chain of Beta-adrenergic receptor kinase 1 (Homo sapiens) (P25098 whole entry, looked up): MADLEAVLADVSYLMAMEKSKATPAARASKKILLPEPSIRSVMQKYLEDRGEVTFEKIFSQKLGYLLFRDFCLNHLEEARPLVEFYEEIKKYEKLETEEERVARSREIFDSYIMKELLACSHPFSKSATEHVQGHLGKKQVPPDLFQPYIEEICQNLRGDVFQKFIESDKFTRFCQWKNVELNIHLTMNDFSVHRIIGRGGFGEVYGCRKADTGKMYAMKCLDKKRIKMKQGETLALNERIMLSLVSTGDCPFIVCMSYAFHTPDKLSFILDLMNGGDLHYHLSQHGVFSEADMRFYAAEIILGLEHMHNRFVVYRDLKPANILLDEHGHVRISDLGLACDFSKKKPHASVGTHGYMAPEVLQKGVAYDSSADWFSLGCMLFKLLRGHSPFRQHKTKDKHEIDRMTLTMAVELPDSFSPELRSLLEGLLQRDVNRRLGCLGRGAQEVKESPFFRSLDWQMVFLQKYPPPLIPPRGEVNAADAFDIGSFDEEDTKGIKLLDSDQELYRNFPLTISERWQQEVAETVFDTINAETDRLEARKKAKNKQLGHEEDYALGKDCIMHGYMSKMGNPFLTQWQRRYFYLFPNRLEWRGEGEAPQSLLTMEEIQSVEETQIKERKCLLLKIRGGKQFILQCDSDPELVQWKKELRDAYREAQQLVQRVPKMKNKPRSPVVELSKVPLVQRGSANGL
Test [9] deals with Beta-2 adrenergic receptor (Homo sapiens) (UniProt P07550). Description: agonist-induced loss of surface beta2AR – cell-based, FAP fluorogen, flow cytometry, validation set, pilot screen (AID 504459;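 active means percent response above 42, roughly 3 SD of non-fluorescent test compounds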;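 further: agonist-driven loss of surface beta2AR via internalization measured by FAP dye flow cytometry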). Conditions: Am2.2-beta2AR cells, at 10 µM, stronger effect = higher value.
Chain of Beta-2 adrenergic receptor (Homo sapiens) (P07550 whole entry, looked up): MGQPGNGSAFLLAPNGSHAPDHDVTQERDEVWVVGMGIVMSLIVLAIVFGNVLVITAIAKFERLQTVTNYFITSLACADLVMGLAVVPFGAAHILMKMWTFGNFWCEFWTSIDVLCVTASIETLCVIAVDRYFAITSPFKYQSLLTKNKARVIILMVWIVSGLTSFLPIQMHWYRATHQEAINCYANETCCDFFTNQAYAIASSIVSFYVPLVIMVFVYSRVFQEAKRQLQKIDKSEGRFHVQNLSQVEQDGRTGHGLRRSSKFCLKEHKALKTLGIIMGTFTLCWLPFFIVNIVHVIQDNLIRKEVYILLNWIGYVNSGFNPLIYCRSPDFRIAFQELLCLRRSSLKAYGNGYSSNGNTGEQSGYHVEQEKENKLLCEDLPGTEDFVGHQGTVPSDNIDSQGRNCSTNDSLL
The target of test [10] is AP-2 complex subunit beta (Homo sapiens) (UniProt P63010). Kind of test: beta-arrestin/AP2 interaction blockers – biochemical, validation set, GST-AP2 beads, flow cytometry, pilot screen (AID 504541;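 active means inhibition above 54%, about 3 SD of non-fluorescent compounds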;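 further: AP2 carries R879A mutation and is captured from E. coli lysate; bead-bound FITC arrestin peptide fluorescence measuring arrestin peptide binding to AP2; 0% = DMSO wells and 100% = excess unlabeled arrestin peptide control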). Conditions: FITC arrestin peptide, at 10 µM, stronger effect = higher value.
Chain of AP-2 complex subunit beta (Homo sapiens) (P63010 whole entry, looked up, one chain of several): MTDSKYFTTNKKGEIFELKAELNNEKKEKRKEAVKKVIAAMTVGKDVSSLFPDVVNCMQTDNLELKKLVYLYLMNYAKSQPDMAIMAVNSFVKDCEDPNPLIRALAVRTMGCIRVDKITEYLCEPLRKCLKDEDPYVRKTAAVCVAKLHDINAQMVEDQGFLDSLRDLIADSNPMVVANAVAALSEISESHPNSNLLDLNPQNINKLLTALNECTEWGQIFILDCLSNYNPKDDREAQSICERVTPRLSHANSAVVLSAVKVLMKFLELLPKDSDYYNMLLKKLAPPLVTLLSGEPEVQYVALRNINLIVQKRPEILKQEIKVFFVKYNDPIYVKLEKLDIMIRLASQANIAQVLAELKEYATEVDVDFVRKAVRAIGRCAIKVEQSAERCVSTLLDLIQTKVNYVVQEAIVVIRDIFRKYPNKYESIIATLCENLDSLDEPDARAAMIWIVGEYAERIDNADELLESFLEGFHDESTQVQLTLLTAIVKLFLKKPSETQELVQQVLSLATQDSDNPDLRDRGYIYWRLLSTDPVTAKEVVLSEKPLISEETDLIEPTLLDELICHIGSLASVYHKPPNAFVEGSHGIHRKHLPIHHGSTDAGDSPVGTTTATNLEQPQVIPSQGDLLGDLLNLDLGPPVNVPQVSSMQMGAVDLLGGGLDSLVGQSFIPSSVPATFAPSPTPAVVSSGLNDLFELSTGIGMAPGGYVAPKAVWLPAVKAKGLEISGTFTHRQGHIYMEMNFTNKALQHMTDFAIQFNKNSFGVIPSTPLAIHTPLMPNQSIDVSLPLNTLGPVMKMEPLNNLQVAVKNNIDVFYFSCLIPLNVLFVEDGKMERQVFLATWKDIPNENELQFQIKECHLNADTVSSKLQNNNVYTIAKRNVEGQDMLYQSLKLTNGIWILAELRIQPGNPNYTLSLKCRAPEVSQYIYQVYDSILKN
A short description of test [11]: cytosolic pH regulators acting via V-ATPase – S. cerevisiae, pHLuorin, HTS validation (AID 504600; in the data active means response above about 15%;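 further: plate controls were DMSO for no effect and reference compound for full effect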). As to conditions: V-ATPase proton transport, at 10 µM, stronger effect = higher value.
The test system of test [12] is anti-desmoglein-3 scFv antibody binding to human DSG3. Kind of test: blockers of pathogenic pemphigus antibody–desmoglein-3 binding – biochemical, validation compound set, bead-based, flow cytometry, pilot screen (AID 588368;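 active means binding below the plate cutoff, the plate median minus 3 SD, with a reading above zero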;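 further: signal is the median channel fluorescence of bead-bound GFP antibody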). Conditions: Protein G beads, DSG3-Fc, scFv-GFP binding, at 10 µM, stronger effect = lower value.
For test [13], the system named is Botulinum neurotoxin type F light chain protease (Clostridium botulinum). Description: Clostridium botulinum type F light chain protease inhibitors, microsphere substrate cleavage, validation (AID 588459). As to conditions: multiplex microsphere protease substrate cleavage assay, flow cytometry; at 10 µM; stronger effect = higher value.
For test [14], the target named is Botulinum neurotoxin type A (Clostridium botulinum) (UniProt P0DPI0). Kind of test: BoNT/A light chain protease inhibitors, biochemical, multiplex microsphere flow cytometry, validation set (AID 588460). Conditions: at 10 µM, stronger effect = higher value.
Chain of Botulinum neurotoxin type A (Clostridium botulinum) (P0DPI0 whole entry, looked up): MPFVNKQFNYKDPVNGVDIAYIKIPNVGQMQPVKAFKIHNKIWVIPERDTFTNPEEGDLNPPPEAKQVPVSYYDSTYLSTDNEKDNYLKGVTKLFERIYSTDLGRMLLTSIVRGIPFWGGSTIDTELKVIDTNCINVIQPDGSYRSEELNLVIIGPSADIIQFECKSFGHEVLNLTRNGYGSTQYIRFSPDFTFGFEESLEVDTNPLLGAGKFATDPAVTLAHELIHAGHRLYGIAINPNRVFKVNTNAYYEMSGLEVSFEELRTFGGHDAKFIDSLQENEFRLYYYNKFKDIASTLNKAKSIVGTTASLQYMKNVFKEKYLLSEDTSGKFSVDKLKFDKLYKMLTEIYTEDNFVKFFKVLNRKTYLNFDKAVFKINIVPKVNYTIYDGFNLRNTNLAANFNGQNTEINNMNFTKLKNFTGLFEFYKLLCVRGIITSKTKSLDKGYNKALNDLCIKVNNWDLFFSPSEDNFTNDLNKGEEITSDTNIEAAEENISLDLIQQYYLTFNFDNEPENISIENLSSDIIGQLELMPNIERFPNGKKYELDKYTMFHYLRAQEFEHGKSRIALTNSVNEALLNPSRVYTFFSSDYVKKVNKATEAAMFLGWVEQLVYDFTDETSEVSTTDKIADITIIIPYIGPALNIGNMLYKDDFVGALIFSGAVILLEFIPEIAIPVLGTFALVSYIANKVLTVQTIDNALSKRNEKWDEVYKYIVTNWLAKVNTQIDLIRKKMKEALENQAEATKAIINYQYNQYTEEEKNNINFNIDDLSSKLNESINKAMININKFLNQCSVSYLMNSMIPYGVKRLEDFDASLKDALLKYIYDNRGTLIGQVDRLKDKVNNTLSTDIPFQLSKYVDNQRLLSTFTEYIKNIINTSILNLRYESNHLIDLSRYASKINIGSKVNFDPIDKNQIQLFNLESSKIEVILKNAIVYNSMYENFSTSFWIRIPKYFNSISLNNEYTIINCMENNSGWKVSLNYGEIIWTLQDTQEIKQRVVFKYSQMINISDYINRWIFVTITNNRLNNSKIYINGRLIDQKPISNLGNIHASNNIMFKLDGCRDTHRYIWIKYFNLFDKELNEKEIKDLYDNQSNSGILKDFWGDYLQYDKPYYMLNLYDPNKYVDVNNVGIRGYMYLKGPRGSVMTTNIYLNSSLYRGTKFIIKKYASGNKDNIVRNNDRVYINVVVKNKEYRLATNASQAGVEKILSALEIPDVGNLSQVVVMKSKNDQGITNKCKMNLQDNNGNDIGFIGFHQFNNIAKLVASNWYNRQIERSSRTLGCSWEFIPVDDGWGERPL
In test [15] the target is Lethal factor (Bacillus anthracis) (UniProt P15917). Description: Bacillus anthracis lethal factor inhibition, microsphere flow cytometry protease assay, validation at 10 µM (AID 588461). As to conditions: multiplex microsphere protease cleavage assay, stronger effect = higher value.
Chain of Lethal factor (Bacillus anthracis) (P15917 whole entry, looked up): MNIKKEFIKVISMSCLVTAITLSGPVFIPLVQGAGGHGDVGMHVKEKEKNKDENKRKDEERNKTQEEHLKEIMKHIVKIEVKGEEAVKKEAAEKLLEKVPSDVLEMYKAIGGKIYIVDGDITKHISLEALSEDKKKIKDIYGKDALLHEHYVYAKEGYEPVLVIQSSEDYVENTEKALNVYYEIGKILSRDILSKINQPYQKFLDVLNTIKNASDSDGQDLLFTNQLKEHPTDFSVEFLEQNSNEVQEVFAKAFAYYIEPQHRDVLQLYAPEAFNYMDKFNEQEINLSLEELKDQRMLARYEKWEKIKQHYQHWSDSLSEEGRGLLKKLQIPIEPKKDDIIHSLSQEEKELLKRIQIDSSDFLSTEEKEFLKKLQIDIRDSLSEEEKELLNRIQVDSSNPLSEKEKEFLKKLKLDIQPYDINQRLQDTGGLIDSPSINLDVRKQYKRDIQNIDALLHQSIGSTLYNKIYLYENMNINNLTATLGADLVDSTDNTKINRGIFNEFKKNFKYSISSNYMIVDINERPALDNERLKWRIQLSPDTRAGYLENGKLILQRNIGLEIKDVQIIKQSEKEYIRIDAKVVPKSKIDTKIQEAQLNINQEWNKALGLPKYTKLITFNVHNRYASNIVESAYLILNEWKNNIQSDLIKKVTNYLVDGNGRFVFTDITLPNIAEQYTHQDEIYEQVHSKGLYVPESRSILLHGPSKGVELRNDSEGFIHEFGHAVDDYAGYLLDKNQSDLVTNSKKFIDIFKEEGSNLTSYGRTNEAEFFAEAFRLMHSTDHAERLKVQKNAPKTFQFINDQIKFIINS
Test [16] can be described thus: Nile Red efflux blockade in pump-expressing yeast – validation compound set, multiplex, phenotypic, pilot screen (AID 588506;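 active means efflux inhibition above 0.42, the validation set average plus 4 SD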;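 further: Nile Red retained in cells so higher fluorescence means more efflux inhibition; 0 = negative control wells and 1 = enniatin B 25 µM full block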). As to conditions: S. cerevisiae pump-expressing triplex, Nile Red efflux flow cytometry; at 10 µM; stronger effect = higher value.
Test [17] deals with ATP-binding cassette sub-family B member 6 (Homo sapiens) (UniProt Q9NP58). Description: blockers of ABCB6-driven porphyrin uptake – K562-ABCB6 cells, flow cytometry, validation set, pilot screen (AID 588550;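 active means inhibition above the screen-wide mean plus 3 SD, about 51%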;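 further: 0% = DMSO wells and 100% = benzethonium chloride 70 µM positive control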). As to conditions: K562-ABCB6 porphyrin accumulation, 1 h, at 10 µM, stronger effect = higher value.
Chain of ATP-binding cassette sub-family B member 6 (Homo sapiens) (Q9NP58 whole entry, looked up): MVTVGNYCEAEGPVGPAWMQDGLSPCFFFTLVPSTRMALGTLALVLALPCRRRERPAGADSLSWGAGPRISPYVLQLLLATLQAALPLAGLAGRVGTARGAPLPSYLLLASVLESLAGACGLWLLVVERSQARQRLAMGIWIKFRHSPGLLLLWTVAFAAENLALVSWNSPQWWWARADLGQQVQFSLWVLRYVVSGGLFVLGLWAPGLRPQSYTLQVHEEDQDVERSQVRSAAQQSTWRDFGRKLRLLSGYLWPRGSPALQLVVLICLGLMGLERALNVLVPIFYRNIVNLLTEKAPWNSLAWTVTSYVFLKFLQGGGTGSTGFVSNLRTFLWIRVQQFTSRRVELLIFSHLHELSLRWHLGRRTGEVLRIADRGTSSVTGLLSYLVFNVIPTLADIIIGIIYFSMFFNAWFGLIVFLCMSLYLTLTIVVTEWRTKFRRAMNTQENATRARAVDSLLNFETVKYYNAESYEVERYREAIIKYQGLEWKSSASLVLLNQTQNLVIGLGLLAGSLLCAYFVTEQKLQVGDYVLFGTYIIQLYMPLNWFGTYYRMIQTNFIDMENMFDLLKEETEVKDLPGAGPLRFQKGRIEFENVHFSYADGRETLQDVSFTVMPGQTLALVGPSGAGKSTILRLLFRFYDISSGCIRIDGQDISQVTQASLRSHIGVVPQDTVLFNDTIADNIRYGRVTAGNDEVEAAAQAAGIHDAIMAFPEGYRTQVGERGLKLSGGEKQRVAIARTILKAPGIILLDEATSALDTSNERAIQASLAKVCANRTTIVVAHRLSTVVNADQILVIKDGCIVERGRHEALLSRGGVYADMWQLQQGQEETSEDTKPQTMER
Test [18] can be described thus: AML differentiation inducers, ER-HoxA9 marrow cells – cell-based, GFP/MAC1 double positive, flow cytometry, validation set, primary screen (AID 588685;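 active means differentiation response of at least 50%, scaled between solvent and reference control, from cells with both markers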;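 further: compound exposure lasts four days before antibody staining and flow analysis; 0% = DMSO wells and 100% = 5 µM fulvestrant positive control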). As to conditions: stronger effect = higher value.
The nature of test [19]: calorie-restriction mimetic ROS inhibitors, yeast – validation compound set, pilot screen (AID 2706;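 active means superoxide response below 65% of plate, a cut near 3 SD across the whole screen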;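 further: yeast exposed to compound for one week at 30 degrees C before staining; 100% = mean of all compound wells on the same plate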). As to conditions: S. cerevisiae aging, superoxide DHE fluorescence; at 10 µM; stronger effect = lower value.

For `CCN(CC)C(=O)N[C@H]1C[C@@H]2c3cccc4[nH]cc(c34)C[C@H]2N(C)C1`, the percent of DMSO control GFP in test [1] was 101% (inactive). Further, the GFP response vs DMSO in test [2] is 107% (inactive); in test [4], 94% (inactive). Besides, the percent response of DMSO control in test [3] is 101% (inactive). The GFP response, % of DMSO in [5] was 98.6% (inactive). This molecule came in with a double positive events in test [6] of 62.5%. The vesicle binding response in test [6] was 197% (inactive). Moreover, the inhibition in test [7] was -11.9% (inactive); in test [10], 28.7% (inactive); in test [13], -2.6% (inactive); in test [14], -1.3% (inactive); in test [15] it was -36% (inactive); in [17] it was -252% (inactive). Besides, in test [8], the aptamer binding inhibition is -2% (inactive). Further, the response in test [9] was -25% (inactive); in [11], -1.97% (inactive). Besides, the binding (% of control) in test [12] was 101% (inactive). Further, the efflux inhibition (fraction of control) in [16] is 0.36 (inactive). The differentiation response in test [18] was 21.8% (inactive).

Take `COc1ccc(Cc2nccc3cc(OC)c(OC)cc23)cc1OC`: in test [1], the percent of DMSO control GFP is 101% (inactive). Besides, the GFP response vs DMSO in test [2] is 96.7% (inactive); in test [4], 98.7% (inactive). Also, the percent response of DMSO control in test [3] is 94.9% (inactive). In addition, in [5], the GFP response, % of DMSO is 99.5% (inactive). Besides, the double positive events in test [6] amounted to 59.9%. In addition, the vesicle binding response in [6] was 146% (inactive). Also, the superoxide response (% of plate) in [19] was 96% (inactive). Besides, in test [8], the aptamer binding inhibition was 4% (inactive). Moreover, the response in test [9] was 20.1% (inactive); in test [11] it was -0.83% (inactive). Also, the inhibition was -1.6% (inactive) in [10]; 1.7% (inactive) in test [13]; 0.2% (inactive) in [14]; 3.7% (inactive) in test [15]; 4% (inactive) in test [17]. Moreover, in test [12], the binding (% of control) was 108% (inactive). Moreover, the efflux inhibition (fraction of control) in test [16] was 0.49 (active). Further, the differentiation response in test [18] is 6.49% (inactive).

For the molecule `CC(=O)[C@H]1CC[C@H]2[C@@H]3CC[C@H]4C[C@H](O)CC[C@]4(C)[C@H]3C(=O)C[C@]12C`, in [1], the percent of DMSO control GFP was 100% (inactive). For the same molecule, the GFP response vs DMSO was 97.9% (inactive) in test [2] and 106% (inactive) in test [4]. Further, the percent response of DMSO control in test [3] was 92% (inactive). In addition, in test [5], the GFP response, % of DMSO was 90.4% (inactive). Further, in test [6], the double positive events is 60.9%. In addition, the vesicle binding response in [6] was 146% (inactive). The inhibition in test [7] is 6.29% (inactive); in test [10], 42.5% (inactive); in test [13] it was 0.8% (inactive); in test [14], 2.5% (inactive); in test [15] it was -1.9% (inactive); in test [17] it was 5% (inactive). Moreover, in [19], the superoxide response (% of plate) is 110% (inactive). The aptamer binding inhibition in test [8] was 3% (inactive). Further, in [11], the response is -11.1% (inactive). In addition, the binding (% of control) in [12] was 99.5% (inactive). For the same molecule, in test [16], the efflux inhibition (fraction of control) is 0.14 (inactive). For the same molecule, the differentiation response in [18] was 46.6% (inactive).
